# High-throughput results as filed in PubChem BioAssay.
# NS1 inh: blocks influenza NS1 protein function. Potency, µM (top dose mostly 46.1 µM), for the others: at the top dose activity, positive = more growth. 270,000 tested, 0.4% active. AID 2326; calls by dose curve; further: potency means the concentration at half of the fitted maximal effect; actives are rising curves; nearly all actives have a fitted effect of over 50% in size
#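 Growth recovery, yeast-based: influenza A NS1 expressed in S. cerevisiae causes slow growth, and suppressors are detected by OD600. The parent strain without NS1 is used as positive control.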
# Shiga inhibitor: blocks Shiga toxin action in Vero cells. inhibition, % at 38.7 µM. Vero cells, Shiga toxin protein synthesis inhibition reporter. AID 2315. 290,000 tested, 9.2% active; in the data active means inhibition mostly above about 28%, no sharp cut-off; inactive means mostly below about 43%; further: 0% is about no effect
# SARS PLP yeast: blocks SARS-CoV papain-like protease in a yeast assay; S. cerevisiae expressing SARS-CoV PLpro, growth rescue; Potency, µM (titrated, usually from 32.9 µM), for inactives: at the top dose activity, positive = growth rescue, hits mostly activators; 330,000 tested, 0.19% active; AID 485353; calls by dose curve; further: potency means the concentration at half of the fitted maximal effect; 0% is about no effect; nearly all actives have a fitted effect of over 55% in size
# Cycloheximide cs: counter-screen hit for Shiga toxin inhibitors, cycloheximide; cell reporter, cycloheximide protein synthesis inhibition counterscreen; max response, %; 300,000 tested, 12% active; in the data active means max response mostly above about 13%, no sharp cut-off; inactive means mostly below about 14%; further: read at 38.3 µM for the half of the compounds with a filed dose; 0% is about no effect
# Pf growth 96h: inhibits malaria parasite growth, 96 h; P. falciparum luciferase reporter growth, 96 h; 320,000 tested, 6.9% active; Potency, µM (highest dose often 28.7 µM), without a hit: at the highest dose activity change, negative = inhibition, actives largely listed as inhibitors; further: potency means the concentration at half of the fitted maximal effect; on the % scale 0 is the no-effect control and ±100 the full control effect
#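 Two parasite generations (96 h, 37 C, 5% CO2) of compound exposure in infected erythrocytes (0.05% parasitemia, 2% hematocrit). Luciferase-reporter P. falciparum; decreased luminescence indicates inhibited growth, aimed at apicoplast-acting delayed death.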
# Pf growth 48h: P. falciparum growth inhibition at 48 hours (one generation). Potency, µM (series often up to 28.7 µM), without a hit: at the highest dose activity change, negative = inhibition, most hits filed as inhibitors. P. falciparum luciferase growth in erythrocytes, 48 h. 310,000 tested, 5.9% active; further: potency means the concentration at half of the fitted maximal effect; on the % scale 0 is the no-effect control and ±100 the full control effect
#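 Luminescence readout; reporter = integrated firefly luciferase in P. falciparum. RBC culture at 2% hematocrit, 0.1% parasitemia final, 37 C/5% CO2; decreased signal taken as growth inhibition.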
# An asterisk follows results filed as active; i = inactive; ? = inconclusive; · = no result shown. Most compounds without a hit are left out; they make up all but 21% or so of the library. Unless noted, the call rests on the fitted dose curve; in most records, active means well fitted inhibition curve with a large enough effect; inconclusive means small, poorly fitted or top-dose-only effect, or another doubt; inactive means no such curve, though single readings can be large or run the other way.
SMILES,NS1 inh,Shiga inhibitor,SARS PLP yeast,Cycloheximide cs,Pf growth 96h,Pf growth 48h
Cc1ccc(S(=O)(=O)CC(=O)c2cc(C)c(OC(=O)N(C)C)c(C)c2)cc1,·,40,1%,19,-1%,?
CS(=O)(=O)N1CCc2cc(C(=O)Nc3ccccc3Cl)ccc21,-26%,37,-20%,27*,?,18%
Cc1c(O)cc2c(c1O)C(=O)CC(c1ccccc1)O2 (stereo not given),-62%,-4,-5%,-1,-20%,-2%
O=S(=O)(c1ccc(Cl)cc1)N1CCN(c2nc(-c3ccc(Cl)cc3)nc3ccccc23)CC1,·,39,·,12,·,·
Cc1ccc(C(=O)c2ccccc2C(=O)OCC(=O)N2CC(C)CC(C)C2)cc1 (stereo not given),·,·,-8%,·,7.4µM*,7.4µM*
CCOC(=O)c1c(C)cc(C)[nH]c1=O,2%,-8,1%,2,13%,5%
O=C1NC(=O)/C(=C\c2ccc(Cl)nc2)S1,·,68*,-3%,34*,41%,141%
COc1cc(CCN2C(=O)c3cccc4cccc(c34)C2=O)c(S(=O)(=O)NCCCO)cc1OC,5%,17,-12%,1,8.3µM*,?
COc1cc(CCN2C(=O)c3cccc4cccc(c34)C2=O)c(S(=O)(=O)NCCO)cc1OC,2%,30,3%,0,?,?
Cc1cc(C)n(CC(O)Cn2c3ccccc3c3ccccc32)n1 (stereo not given),1%,-11,-27%,-3,·,10µM*
Cc1cc(NC(=O)c2cccc(Cl)c2)n[nH]1,·,·,-4%,·,102%,167%
O=C(CN1CCCCCC1)N/N=C/c1cccs1,1%,-19,8%,1,26%,·
Cc1cccc(-n2ncc3c(NC(C)C)ncnc32)c1,-73%,79*,-14%,53*,224%,162%
CC(C)NCC(O)COC1CCC(C(C)(C)C)CC1 (stereo not given),·,-4,-11%,-1,?,?
O=C(CSc1nc2ccccc2[nH]1)Nc1nc(-c2ccc(Br)cc2)cs1,25%,18,-7%,10,0%,?
Cc1ccc(C(=O)/C=C/Nc2ccc3c(c2)OCO3)cc1,-67%,164*,0%,61*,?,203%
CC(C)CCN1CCN(Cc2coc3ccccc3c2=O)CC1CCO (stereo not given),9%,23,-1%,12,4.1µM*,3%
CN(C(=O)COC(=O)CNC(=O)C12CC3CC(CC(C3)C1)C2)C1CCS(=O)(=O)C1 (stereo not given),-6%,-9,-8%,2,48%,11%
Cc1nn(-c2ccccc2)c(C)c1C(=O)OCC(=O)NC12CC3CC(CC(C3)C1)C2,4%,6,-10%,-1,10µM*,?
Cc1ccn2c(NC(=O)C(C)(C)Oc3ccc(Cl)cc3)c(-c3cccs3)nc2c1,-8%,-9,-34%,-1,12µM*,-22%
COc1cc(O)c(C(CCN2CCN(c3ccccc3)CC2)c2ccc3c(c2)OCO3)c(OC)c1 (stereo not given),-1%,4,0%,1,0.33µM*,0.83µM*
O=C(NCC(=O)N1CCCC(C(F)(F)F)C1)c1ccco1 (stereo not given),·,·,5%,·,7%,13%
CC(C)CN(C(=O)c1cc2ccccc2o1)c1c(N)n(CC(C)C)c(=O)[nH]c1=O,17%,-17,10%,4,-4%,11%
COc1ccc(C(=O)c2ccccc2O)c(O)c1,·,·,·,·,?,4.1µM*
C=CCNc1nc(C(=O)OCC(=O)c2ccc(Cl)cc2)cs1,·,·,-1%,·,9%,-28%
CCCCCc1ccc(C)cc1O,·,·,·,·,4%,4%
Oc1ccc2ccc3[nH]cnc3c2c1,1%,74*,3%,53*,40%,?
O=C(NC(=S)NCc1ccccc1)c1cccnc1,·,2,23%,8,?,21%
Cc1nn(C)cc1C(=O)Nc1ccc2c(c1)OCCO2,7%,71*,-1%,43*,0%,114%
